Glioma ERSR ind – qHTS for Inducers of the Endoplasmic Reticulum Stress Response (ERSR) in Human Glioma: qHTS; AID 602332, 2012; actives 0.02% (n = 420,000); U87-MG GRP78 promoter luciferase reporter, 16 h; Potency, µM, without a hit: top-dose activation, most hits filed as activators; active = well fitted activation curve with a large enough effect; also: potency is read from the fitted curve at half-maximal effect; series mostly up to about 76 µM; % of control where 0% means no effect; nearly all actives have a fitted effect of over 35% in size
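ERSR induction read as luciferase luminescence (Bright-Glo, 10 min at room temperature) in stably transfected human U87-MG glioma cells exposed to compounds for 16 h, using GRP78 as sensor.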
D1 PAM – Potentiators of Human D1 Dopamine Receptor: qHTS. potentiation, % at 10 µM. HEK293 TREx D1 cells, calcium flux, dopamine EC20 potentiation. D(1A) dopamine receptor (Homo sapiens), P21728. actives 0.036% (n = 360,000); in the data active = potentiation above about 30%; also: 0% is about no effect
Target sequence (P21728 whole entry, looked up): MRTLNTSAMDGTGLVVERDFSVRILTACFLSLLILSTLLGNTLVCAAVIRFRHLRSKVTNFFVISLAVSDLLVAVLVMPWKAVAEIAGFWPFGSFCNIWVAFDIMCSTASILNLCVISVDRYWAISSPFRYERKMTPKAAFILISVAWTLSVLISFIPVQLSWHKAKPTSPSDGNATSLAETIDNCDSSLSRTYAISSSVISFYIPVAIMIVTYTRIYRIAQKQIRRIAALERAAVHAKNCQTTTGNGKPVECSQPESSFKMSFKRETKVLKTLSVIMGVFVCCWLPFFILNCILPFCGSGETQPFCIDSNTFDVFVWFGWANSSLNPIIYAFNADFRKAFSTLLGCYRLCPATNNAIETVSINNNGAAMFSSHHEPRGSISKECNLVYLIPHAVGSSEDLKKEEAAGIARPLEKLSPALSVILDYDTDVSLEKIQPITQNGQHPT
TRHR enhancer – qHTS for Small Molecule Agonists and Allosteric Enhancers of Human TRH Receptor: Primary Screen for Enhancers | TRHR cells, fluo-8 calcium fluorescence, EC20 TRH enhancement | enhancement, % at 2 µM | actives 0.66% (n = 360,000); in the data active = enhancement above about 30%; also: 0% is about no effect
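Enhancer read-out: after compound pinning and an initial kinetic agonist-mode read, an EC20 of TRH (10 nM final) was injected and fluo-8 calcium signal (Ex 480/Em 530) followed at 1 s/cycle for 100 cycles in TRHR-expressing cells.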
D1 antag – Antagonist of Human D 1 Dopamine Receptor: qHTS; HEK293 TREx D1 cells, calcium flux, dopamine EC80; hits give low values; actives 3.2% (n = 360,000); activity change, negative = inhibition, % at 10 µM; in the data active = activity change below about -30%; also: % is scaled to controls: 0 for no effect and ±100 for the full control effect
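Calcium flux readout: force-coupled, inducible Hek293 Trex D1 line, cells induced overnight at 30 C with tetracycline, dye-loaded 30–90 min at RT. Antagonism scored against EC80 dopamine challenge given 180 s after compound.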
D1 agonist – Allosteric Agonists of the Human D1 Dopamine Receptor: qHTS; HEK293 T-REx D1 cells, calcium flux, agonist mode; actives 1% (n = 360,000); activation, % at 2 µM; D(1A) dopamine receptor (Homo sapiens), P21728; also: 0% is about no effect
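Tetracycline-induced HEK293 TREx D1 cells, force-coupled to calcium signalling, were dye-loaded with a no-wash calcium kit. Compound was pin-added after a 10 s baseline. Fluorescence was read kinetically at 1 cycle/s for 180 s, with calcium rises flagged as agonism.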
TRHR agonist – qHTS for Small Molecule Agonists and Allosteric Enhancers of Human TRH Receptor: Primary Screen for Agonists; actives 0.18% (n = 360,000); TRHR cells, calcium flux fluo-8, FDSS agonist mode; Thyrotropin-releasing hormone receptor (Homo sapiens), P34981; AID 493084, 2011; activation, % at 2 µM; also: 0% is about no effect
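Read-out: compound-evoked intracellular calcium rise in TRHR cells, fluo-8 dye, kinetic FDSS fluorescence at 1 s/cycle following a 10-cycle baseline. Cells cultured overnight before dye loading (30 min–1.5 h, RT).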
The depositor's hits bear a star; ? = inconclusive; . = no result shown. An excerpt weighted towards active compounds, which were near 4% of everything screened. Rule as the data show it, unless noted: active = activation above about 30%; inactive = the rest.

SMILES	Glioma ERSR ind	D1 PAM	TRHR enhancer	D1 antag	D1 agonist	TRHR agonist
Cc1ccc(S(=O)(=O)Nc2cc(Cl)ccc2-n2cncn2)cc1	-6%	2	9	-38*	1	0
O=C(NC12CC3CC(CC(C3)C1)C2)c1ccc(Br)o1	1%	-5	9	-2	9	-2
CNc1cccc2c1C(=O)c1ccccc1C2=O	4%	5	-8	-4	0	0
Cc1cc(Cl)ccc1C(O)c1ncc(-c2ccc(Cl)cc2)[nH]1 (configuration not stated)	-5%	.	.	.	.	.
CCOC(=O)Cn1c(COc2ccccc2OC)[n+](C)c2ccccc21	-2%	.	.	.	.	.
COc1cccc(CC(NC(C)=O)C(=O)NC2CCN(C(=O)c3ccncc3)CC2)c1OC (configuration not stated)	0%	-6	2	-14	1	1
Cc1c(Cc2c(Cl)cccc2Cl)c(=O)ccn1C(C)c1ccccc1 (configuration not stated)	-2%	0	-5	11	2	2
Cc1c(C(=O)N2CCOCC2)c(S(=O)(=O)Nc2cccc(F)c2)c(C)n1C	-1%	-7	-5	-14	3	0
COc1ccc(OCC(=O)Nc2nc3cc4c(cc3s2)OCCO4)cc1	-3%	.	.	.	.	.
Cc1ccc(C2=NS(=O)(=O)N(C)C(C(=O)NCc3ccccc3)=C2)cc1	-2%	-9	-8	-47*	5	-1
CCN(CC)C(=O)c1cccc(NC(=O)c2ccc3c(=O)n4c(nc3c2)CCC4)c1	-3%	-7	5	-40*	1	0
CC(C)CCOc1ccc(NC(=O)C2OC3OC(C)(C)OC3C3OC(C)(C)OC23)cc1 (configuration not stated)	-3%	4	1	-43*	-1	0
CCCCC/C=C\CC1OC1C/C=C\C/C=C\CCCC(=O)O (configuration not stated)	-3%	.	.	.	.	.
O=C(NC1CCCCCC1)C1c2ccccc2C(=O)N1C1CC1 (configuration not stated)	-2%	-2	6	-16	-1	0
O=C(CCN1C(=O)c2ccccc2S1(=O)=O)Nc1ccc(Cl)cc1	1%	-2	-3	-52*	5	-1
Cc1onc(-c2ccccc2)c1C(=O)NC(=S)NNC(=O)c1ccccc1O	?	-1	8	3	143*	19
CN(C)c1ccc(CNc2nc(-c3ccco3)nn2S(=O)(=O)c2ccc(Cl)cc2)cc1	0%	0	2	5	2	-2
CCN(CC)S(=O)(=O)c1ccc(NC2CCCc3ccccc32)nc1 (configuration not stated)	-2%	-7	-4	-31*	5	0
Cc1cc(NC(=O)CSc2nnc(-c3ccccc3)c(-c3ccccc3)n2)no1	-4%	-4	-15	-78*	1	-1
O=C(Cc1ccc(Br)cc1)OCC(=O)N1CCCCCC1	-4%	.	.	.	.	.
Oc1ccc(Nc2nc(-c3ccccc3)nc3ccccc23)cc1	-5%	-4	-10	-19	1	0
COC(=O)c1cc(=O)n(Cc2ccc(F)cc2)c(=Nc2ccccc2)s1	?	-2	-1	3	6	0
Cc1[nH]c2ccccc2c1C(=O)C(=O)N1CCN(c2cccc(Cl)c2)CC1	-5%	1	3	-38*	4	1
O=C(NCc1ccccc1C(F)(F)F)C1CC(c2cccc(F)c2)=NO1 (configuration not stated)	0%	-9	-1	-91*	1	0

High-throughput results as filed in PubChem BioAssay.
